This is a sample that favours compounds with a hit; in the whole collection about 4.8% have one here.
Beta apoptosis: beta cell apoptosis inhibition; INS-1E cytokine-induced death, ATP luminescence, 48 h; percent of positive-control rescue, neutral wells zero; protection from apoptosis, % (test concentration not listed); 300,000 compounds, 0.8% hits;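 active = Every replicate reaches about 75%, or at least half do and their mean reaches it too, limit read from the data; inconclusive = At least half of replicates reach the limit but their mean does not; inactive = Under half of replicates reach the limit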;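 note: 0% = cytokine-treated negative control wells and 100% = positive control rescue; higher means more ATP so stronger rescue from cytokine killing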
Mdm2-MdmX inh: disrupts the human Mdm2-MdmX interaction; O15151+Q00987; AID 485346; 330,000 compounds, 3% hits; SaOS-2 split-luciferase Mdm2/MdmX complementation, luminescence; inhibition, % at 8 µM;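 active = inhibition of at least 50% at 8 µM in the primary screen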
Target sequence (O15151 whole entry, looked up): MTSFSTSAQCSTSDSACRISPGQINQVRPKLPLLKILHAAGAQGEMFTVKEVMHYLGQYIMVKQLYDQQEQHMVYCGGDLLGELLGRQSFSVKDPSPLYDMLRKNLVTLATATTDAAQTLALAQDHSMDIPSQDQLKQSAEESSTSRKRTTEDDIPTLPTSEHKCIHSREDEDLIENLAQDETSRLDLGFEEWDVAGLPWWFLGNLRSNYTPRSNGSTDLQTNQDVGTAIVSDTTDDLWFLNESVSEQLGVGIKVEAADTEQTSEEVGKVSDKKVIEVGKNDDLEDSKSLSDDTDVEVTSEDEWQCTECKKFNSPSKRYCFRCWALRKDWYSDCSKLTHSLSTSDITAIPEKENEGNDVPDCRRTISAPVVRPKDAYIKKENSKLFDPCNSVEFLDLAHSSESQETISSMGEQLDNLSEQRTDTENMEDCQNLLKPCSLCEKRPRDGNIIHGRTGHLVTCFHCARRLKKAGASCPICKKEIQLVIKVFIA
Target sequence (Q00987 whole entry, looked up): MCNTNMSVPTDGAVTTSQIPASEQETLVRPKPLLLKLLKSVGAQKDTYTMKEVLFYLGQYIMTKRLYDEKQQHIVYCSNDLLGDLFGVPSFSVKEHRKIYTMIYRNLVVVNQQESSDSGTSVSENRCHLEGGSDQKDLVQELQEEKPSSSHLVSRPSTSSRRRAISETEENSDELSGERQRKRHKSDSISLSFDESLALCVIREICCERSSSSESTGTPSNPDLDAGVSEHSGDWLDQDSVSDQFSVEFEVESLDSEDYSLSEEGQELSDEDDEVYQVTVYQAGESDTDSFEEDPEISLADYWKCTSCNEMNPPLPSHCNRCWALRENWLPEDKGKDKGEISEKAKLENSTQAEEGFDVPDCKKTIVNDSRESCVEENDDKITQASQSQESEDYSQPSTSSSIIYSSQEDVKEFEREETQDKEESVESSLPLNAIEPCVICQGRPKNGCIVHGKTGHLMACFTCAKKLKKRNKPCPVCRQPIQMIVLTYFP
Calb FLC: affects C. albicans growth with fluconazole. 300,000 compounds, 0.57% hits. AID 1979. growth inhibition, % (concentration not given with the values). C. albicans CaCi-2 (fluconazole-resistant clinical isolate) + fluconazole, Alamar Blue growth, 48 h;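 active = growth inhibition above about 58% in most replicates, limit read from the data, passing the limit was not always enough; inconclusive = exactly half the replicates above a set limit; inactive = most replicates below a set limit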;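 note: all wells also contain fluconazole at 8 µg/ml as a sub-toxic cotreatment; 0% = median of DMSO wells and 100% = median of geldanamycin control wells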
CSC inhib: blocks cancer stem cells; cancer stem cell-like cells viability, luminescence; inhibition, % at 7.5 µM; 300,000 compounds, 1.1% hits; AID 2717; in the data active = inhibition above about 75%; inconclusive = no clear call, values can overlap the other calls; tested in HMLE shEcad cells
MPTP inh: inhibitors of mitochondrial permeability transition pore. isolated mouse mitochondria, Ca2+ swelling absorbance, 30 min. inhibition, % at 10 µM. 360,000 compounds, 1.4% hits. AID 602449;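 active = inhibition of 50% or more, scaled per plate between neutral and stimulator controls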;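 note: 0% = DMSO wells given calcium and 100% = 1 mM EGTA wells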
Active calls of the source: *; ? = inconclusive; · = no result shown.

SMILES	Beta apoptosis	Mdm2-MdmX inh	Calb FLC	CSC inhib	MPTP inh
COc1ccccc1Nc1nc(NCCO)c2ccccc2n1	·	-12	-3	·	·
CN1CCN(c2c(/C=N/O)c3ccccc3n2C)CC1	2	-16	-1	-5	0
O=C(CSCc1cccc(Br)c1)N=Nc1c(O)[nH]c2ccccc12	-5	-5	33	-8	6
COc1cccc(NC(=O)CN2CCN(c3ccc(F)cc3)CC2)c1	-7	-3	2	4	-1
COc1ccc(NC(=O)c2cccc([N+](=O)[O-])c2)cc1	3	-22	-8	-10	2
O=C(N=C1SC2CS(=O)(=O)CC2N1CCc1ccccc1)C1CC1 (stereo unspecified)	-2	-7	-2	-12	3
COc1ccc2nc(/N=C(\N)NC(=O)C(C)(C)C)nc(C)c2c1	-1	-2	-1	1	-2
CCCc1cc(-c2nc(N)ncc2-c2ccc3c(c2)OCCCO3)c(O)cc1OC	0	40	-3	173*	-2
COc1ccc(NC(=O)C(c2ccc(C(F)(F)F)cc2)n2c(=O)c(-c3cc4ccccc4[nH]3)nc3ccccc32)cc1 (stereo unspecified)	·	·	·	·	3
CC1(C(=O)NS(=O)(=O)C2CC2)CCCN(C(=O)c2cc3ccccc3s2)C1 (stereo unspecified)	·	·	·	·	0
CSc1ncccc1C(=O)OCC(=O)c1cccs1	4	-4	6	-1	0
CCCCOc1ccc(S(=O)(=O)N2CCN(c3ccc(N4CCN(CC)CC4)nn3)CC2)cc1	·	34	0	95*	-3
CCOc1ccc(C2CC=C(C(C)=O)CN2S(=O)(=O)c2ccc(C)cc2)cc1 (stereo unspecified)	·	·	·	·	0
CC(C)(C)c1ccc(-c2nc(NCc3cccnc3)c3ccccc3n2)cc1	12	11	4	133*	3
CCCc1cc(C(=O)Cc2ccc(F)cc2)c(O)cc1O	4	36	-36	82*	18
CC(=O)Oc1ccc(C(=O)Nc2ccc(C3(C#N)CCCC3)cc2)cc1	-2	18	-5	96*	1
COc1cccc(Oc2ccc(S(=O)(=O)N3CCOCC3)cc2[N+](=O)[O-])c1	12	1	·	5	-2
COc1ccc(/C=C2\C(=O)c3ccccc3OC2c2ccccc2)cc1 (stereo unspecified)	25	37	-15	82*	1
Sc1nnc(-c2ccc(Cl)cc2)n1Cc1ccccc1	6	4	·	76*	-3
COc1ccc2c(c1)c(/C=C/c1cc[n+](C)cc1)cn2C	49	5	81*	-25	0
Cc1nc(SCc2ccc(Cl)c(Cl)c2)ncc1C(=O)O	3	1	90*	27	2
Oc1ccccc1C1CCCCC1c1ccccc1 (stereo unspecified)	13	·	-9	76*	1
O=C1CN2C(=Nc3ccc(Cl)cc3C2c2ccccc2)CN1 (stereo unspecified)	0	29	88*	6	1
Oc1c(C(Nc2cccc(C(F)(F)F)c2)c2cccnc2)ccc2cccnc12 (stereo unspecified)	5	21	96*	33	0
O=c1c2ccc(Cl)cc2nc(-c2ccc([N+](=O)[O-])cc2)n1O	12	6	87*	31	4
SMILES	Beta apoptosis	Mdm2-MdmX inh	Calb FLC	CSC inhib	MPTP inh
Cc1ccc(S[C@@H](CCN2CC[C@H](C(C)(C)C)CCC2=O)c2ccccc2)cc1	-5	18	-12	108*	0
O=C(C[n+]1cc(-c2ccc(Cl)cc2)n2c1CCCCC2)c1ccccc1	4	-10	37	4	3
Nc1ncnc(Sc2ncccn2)c1[N+](=O)[O-]	·	·	85*	·	0
Cc1cccc(NC(=O)c2ccc(Cl)c(S(=O)(=O)N3CCc4ccccc43)c2)n1	-5	27	·	26	-1
O=C(Nc1ccc([N+](=O)[O-])cc1)c1ccccc1	-6	-63	-15	10	3
O=C(COC(=O)C1CCC(N2C(=O)C3C4CCC(C4)C3C2=O)CC1)c1ccc(F)cc1 (stereo unspecified)	-11	-2	-3	-3	0
Nc1ccc2c(c1)COc1ccccc1O2	-2	0	36	4	-3
OC(c1ccc(F)c(F)c1)c1nc(-c2cccc3cccnc23)cs1 (stereo unspecified)	·	·	·	·	1
Cc1ccc(NC(=S)N/N=C/c2c(C)[nH]c3ccccc23)cc1	10	25	?	97*	3
CCCn1nnnc1NC(=O)c1ccc2ccccc2c1	-6	16	116*	27	-14
COc1ccc(CNCCNC(=O)c2ccco2)c(OC)c1OC	1	9	91*	-6	-1
O=C(N/N=C\c1cc(Cl)ccc1O)c1ccc(S(=O)(=O)N2CCCCC2)cc1	97*	32	92*	-4	13
Cc1cccc(N2CCN(C(=O)c3ccc4nc(N5CCCCC5)sc4c3)CC2)c1C	12	32	14	84*	5
O=C(c1cc2ccccc2cc1O)N1CCN(c2ccccc2O)CC1	-2	6	77*	-14	1
Cn1ncc(-c2ccno2)c1C(=O)O	-3	21	-5	-13	-1
CN(C)C1=NC[C@H](Cc2ccccc2)N1CCCC1CCCCC1	87*	43	·	27	3
COc1ccc(NC(=O)c2c(N)no[n+]2[O-])cc1	3	-21	101*	103*	-1
Cc1cc(N2CCN(c3ccc(C(F)(F)F)cc3[N+](=O)[O-])CC2)c2ccccc2n1	15	34	39	97*	37
CCCCN1C(=O)C(CC(=O)NC2CCCC2)CC(C(=O)N2CCCCCC2)=C1C (stereo unspecified)	·	·	·	·	0
COc1ccc(OC)c(CN2CCN(C(=O)c3ccc(C)c(S(=O)(=O)Nc4ccccc4OC)c3)CC2)c1	·	·	·	·	0
CC1(C)OC(C(O)(c2ccccc2)c2ccccc2)[C@@H](C(O)(c2ccccc2)c2ccccc2)O1 (stereo partly specified)	32	·	3	108*	0
Cc1ccc(O)c(C(=O)CC(=O)c2ccccc2Cl)c1	19	5	108*	6	2
CC(=O)NC(c1cc(Cl)c2ccccc2c1O)C(C)C (stereo unspecified)	2	7	·	24	1
CC(=O)NC(CC(=O)N1CCCC1)c1ccccc1 (stereo unspecified)	-1	16	-4	4	-1
Cc1cnc(CNC(=O)c2ccc3nc([C@@H]4O[C@H](CO)[C@H](O)[C@H](O)[C@H]4O)[nH]c3c2)cn1	·	·	·	·	-1
OC1c2c(F)cccc2N=C2CCCCCN21 (stereo unspecified)	·	·	·	·	0
CCOC(=O)c1c2c(n(-c3ccc(OC)cc3)c1C)C(=O)C(=O)c1ccccc1-2	·	·	·	·	2
OCCCCCCNc1ccc(CCO)cc1	·	·	·	·	0

Screens deposited in PubChem BioAssay by several laboratories.
